Where “and” joins values, the source holds several entries; their conditions need not be identical. Equal entries are not always repeated. Results filed as inconclusive are left out. Calls of active or inactive are those of the source. Unless noted, calls come from the whole dose curve; as a rule, active = well fitted curve in the direction sought with a large enough effect; inconclusive = small, poorly fitted or top-dose-only effect, or another doubt; inactive = no such curve, though single readings can be large; an effect the other way counts as inactive or inconclusive.
Molecular target: Retinoic acid receptor RXR-alpha (Homo sapiens) (UniProt P19793)
Sequence (P19793 whole entry, looked up): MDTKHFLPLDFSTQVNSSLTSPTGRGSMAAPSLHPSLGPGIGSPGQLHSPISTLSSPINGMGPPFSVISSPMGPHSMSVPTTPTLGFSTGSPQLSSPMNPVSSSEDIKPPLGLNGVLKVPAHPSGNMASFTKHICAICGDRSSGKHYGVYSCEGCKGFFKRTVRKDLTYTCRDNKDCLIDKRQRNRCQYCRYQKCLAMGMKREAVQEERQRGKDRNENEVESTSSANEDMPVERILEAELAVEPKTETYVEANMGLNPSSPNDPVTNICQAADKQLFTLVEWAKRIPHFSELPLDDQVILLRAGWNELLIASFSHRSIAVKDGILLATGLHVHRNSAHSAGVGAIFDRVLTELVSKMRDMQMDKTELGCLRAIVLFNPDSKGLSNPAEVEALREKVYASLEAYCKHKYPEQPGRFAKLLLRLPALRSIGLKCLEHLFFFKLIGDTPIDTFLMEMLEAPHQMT
Test: qHTS assay for small molecule antagonists of retinoid X receptor alpha signaling (AID 588546; active = well fitted inhibition curve with a large enough effect in the signal ratio, with a control signal flat, not every such curve was filed as active; the % refers to the signal ratio;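 note: cells stimulated with 9-cis-retinoic acid as agonist; % is set by controls: 0 for no effect and ±100 for the full control effect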)
Conditions: HEK293T RXRa-UAS-bla, beta-lactamase ratio, antagonist mode
Summary of the method: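 Beta-lactamase reporter inhibition, read as CCF4 fluorescence ratio (ex 405, em 460/530 nm) after 2 h at RT. HEK293T UAS-bla cells, 2500/well, were stimulated with 9-cis-RA at 500 or 100 nM final alongside test compound for 18 h at 37 C.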

Row | Structure (SMILES) | max response
1 | O=C(O)COc1ccc(Cl)cc1Cl | -3.05% (inactive) [middle of 4 runs]
2 | ClC1=C(Cl)C2(Cl)C3C4C=CC(C4)C3C1(Cl)C2(Cl)Cl (centres undefined) | -13.5% (inactive)
3 | O=S1OCC2C(CO1)C1(Cl)C(Cl)=C(Cl)C2(Cl)C1(Cl)Cl (centres undefined) | -29.4% (inactive)
4 | c1ccc(N=Nc2ccccc2)cc1 | -1.15% (inactive) and 2.93% (inactive)
5 | CNC(=O)O/N=C/C(C)(C)SC | -10.4% (inactive) and 16.3% (inactive) and -14.6% (inactive)
6 | CCNc1nc(Cl)nc(NC(C)C)n1 | -16% (inactive) and 6.8% (inactive)
7 | C=CCc1ccc(OC)cc1 | 6.28% (inactive)
8 | ClC1=C(Cl)C2(Cl)C3C(Cl)C=CC3C1(Cl)C2(Cl)Cl (centres undefined) | -17.9% (inactive)
9 | ClC(Cl)=C(c1ccc(Cl)cc1)c1ccc(Cl)cc1 | -7.07% (inactive) and 0.666% (inactive)
10 | CCc1cccc(CC)c1N(COC)C(=O)CCl | -7.04% (inactive)
11 | C/C=C/c1ccc2c(c1)OCO2 | -0.653% (inactive)
12 | C=CCc1ccc2c(c1)OCO2 | 33.4% (inactive)
13 | COP(=S)(OC)Oc1ccc([N+](=O)[O-])cc1 | -10.1% (inactive) and -10.7% (inactive)

Molecular target: Thyroid hormone receptor beta (Homo sapiens) (UniProt P10828)
Sequence (P10828 whole entry, looked up): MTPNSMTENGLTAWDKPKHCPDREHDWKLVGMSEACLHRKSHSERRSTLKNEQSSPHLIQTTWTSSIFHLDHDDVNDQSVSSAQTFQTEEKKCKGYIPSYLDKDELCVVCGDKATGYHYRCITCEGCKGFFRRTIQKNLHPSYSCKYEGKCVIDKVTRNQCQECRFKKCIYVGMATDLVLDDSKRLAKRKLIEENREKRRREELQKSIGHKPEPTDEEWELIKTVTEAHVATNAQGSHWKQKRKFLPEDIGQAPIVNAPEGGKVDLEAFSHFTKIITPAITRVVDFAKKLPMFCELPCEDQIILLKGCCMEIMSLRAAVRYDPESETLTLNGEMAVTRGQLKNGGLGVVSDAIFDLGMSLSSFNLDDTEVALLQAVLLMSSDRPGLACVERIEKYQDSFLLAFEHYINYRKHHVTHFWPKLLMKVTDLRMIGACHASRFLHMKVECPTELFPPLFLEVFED
Test: qHTS assay for small molecule antagonists of thyroid hormone receptor beta signaling (AID 588547; active = well fitted inhibition curve with a large enough effect in the signal ratio, with a control signal flat, not every such curve was filed as active; the % refers to the signal ratio;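 note: cells stimulated with 0.4 nM T3 agonist during compound exposure; % is set by controls: 0 for no effect and ±100 for the full control effect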)
Conditions: TR-UAS-bla HEK293, beta-lactamase ratio, antagonist mode, 18 h
Summary of the method: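 TR-UAS-bla GripTite HEK293 cells in 2% charcoal/dextran FBS medium; compounds 0.59 nM to 92 uM with T3 at 0.4nM final, 18 h at 37 C. Beta-lactamase read by CCF4 fluorescence (460/530 nm); Hill fits gave IC50 and efficacy.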

Row | Structure (SMILES) | activity change % (negative = inhibition)
14 | c1ccc(N=Nc2ccccc2)cc1 | 5.03% (inactive) and -8.04% (inactive)
15 | CNC(=O)O/N=C/C(C)(C)SC | -3.92% (inactive) and 16.1% (inactive) and 0.362% (inactive)
16 | CCNc1nc(Cl)nc(NC(C)C)n1 | -11.1% (inactive) and -4.42% (inactive)
17 | C=CCc1ccc(OC)cc1 | -7.69% (inactive)
18 | ClC1=C(Cl)C2(Cl)C3C(Cl)C=CC3C1(Cl)C2(Cl)Cl (centres undefined) | -18.9% (inactive)
19 | ClC(Cl)=C(c1ccc(Cl)cc1)c1ccc(Cl)cc1 | 0.649% (inactive) and 24.3% (inactive) and -8.25% (inactive)
20 | C=CCc1ccc2c(c1)OCO2 | -3.5% (inactive)
21 | COP(=S)(OC)Oc1ccc([N+](=O)[O-])cc1 | -2.23% (inactive) and 4.43% (inactive)

Molecular target: Voltage-gated inwardly rectifying potassium channel KCNH2 (Homo sapiens) (UniProt Q12809)
Sequence (Q12809 whole entry, looked up): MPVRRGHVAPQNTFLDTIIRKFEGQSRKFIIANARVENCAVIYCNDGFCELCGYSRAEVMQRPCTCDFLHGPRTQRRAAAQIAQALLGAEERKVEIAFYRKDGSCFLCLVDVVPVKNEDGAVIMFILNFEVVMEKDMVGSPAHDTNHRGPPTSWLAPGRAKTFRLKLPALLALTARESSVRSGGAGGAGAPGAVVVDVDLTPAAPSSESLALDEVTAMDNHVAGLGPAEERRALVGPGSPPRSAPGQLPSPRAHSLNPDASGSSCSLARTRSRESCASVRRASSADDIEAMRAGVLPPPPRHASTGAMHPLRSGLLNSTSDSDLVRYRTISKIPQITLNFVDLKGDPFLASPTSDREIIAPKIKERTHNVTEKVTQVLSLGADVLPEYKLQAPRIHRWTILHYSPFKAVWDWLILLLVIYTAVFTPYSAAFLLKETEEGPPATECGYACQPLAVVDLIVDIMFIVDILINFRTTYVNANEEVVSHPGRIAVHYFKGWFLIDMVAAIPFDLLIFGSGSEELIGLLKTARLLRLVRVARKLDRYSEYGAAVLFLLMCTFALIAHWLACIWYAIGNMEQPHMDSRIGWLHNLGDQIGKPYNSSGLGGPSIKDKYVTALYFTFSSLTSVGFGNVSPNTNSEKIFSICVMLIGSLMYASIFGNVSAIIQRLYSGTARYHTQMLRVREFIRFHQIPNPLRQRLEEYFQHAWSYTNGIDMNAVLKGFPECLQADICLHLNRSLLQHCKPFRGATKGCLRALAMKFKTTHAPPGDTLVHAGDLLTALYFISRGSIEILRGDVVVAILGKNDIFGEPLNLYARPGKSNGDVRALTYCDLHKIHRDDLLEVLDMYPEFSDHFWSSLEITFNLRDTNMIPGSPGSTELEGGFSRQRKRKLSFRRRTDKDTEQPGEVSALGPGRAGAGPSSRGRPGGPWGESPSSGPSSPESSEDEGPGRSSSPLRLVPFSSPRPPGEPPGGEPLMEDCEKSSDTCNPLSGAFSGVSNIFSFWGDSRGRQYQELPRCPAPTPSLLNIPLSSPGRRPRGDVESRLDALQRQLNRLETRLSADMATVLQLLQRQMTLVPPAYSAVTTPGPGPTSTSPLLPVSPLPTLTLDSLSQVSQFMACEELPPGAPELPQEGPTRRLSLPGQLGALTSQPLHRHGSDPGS
Test: qHTS Assay for Small Molecule Inhibitors of the Human hERG Channel Activity (AID 588834);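 note: lower thallium flux fluorescence means stronger hERG block; nearly all actives have a fitted effect of over 50% in size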; note: potency is the fitted concentration of half-maximal effect
Conditions: U2OS BacMam hERG, FluxOR thallium flux fluorescence; series mostly up to 92.2 µM
Summary of the method: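 Blockade is seen as reduced FluxOR thallium-flux fluorescence in U2OS cells expressing hERG from a BacMam construct, in Opti-MEM with 2% FCS. Concentration-response data fitted to the Hill equation for AC50.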

Row | Structure (SMILES) | Potency
22 | O=S1OCC2C(CO1)C1(Cl)C(Cl)=C(Cl)C2(Cl)C1(Cl)Cl (centres undefined) | 28.2 µM (active)
23 | CCOCN(C(=O)CCl)c1c(C)cccc1CC | inactive
24 | CNC(=O)O/N=C/C(C)(C)SC | inactive
25 | CCNc1nc(Cl)nc(NC(C)C)n1 | inactive
26 | C=CCc1ccc(OC)cc1 | inactive
27 | C/C=C/c1ccc2c(c1)OCO2 | inactive
28 | COP(=S)(OC)Oc1ccc([N+](=O)[O-])cc1 | inactive

Molecular target: Luciferin 4-monooxygenase (Photinus pyralis) (UniProt P08659)
Sequence (P08659 whole entry, looked up): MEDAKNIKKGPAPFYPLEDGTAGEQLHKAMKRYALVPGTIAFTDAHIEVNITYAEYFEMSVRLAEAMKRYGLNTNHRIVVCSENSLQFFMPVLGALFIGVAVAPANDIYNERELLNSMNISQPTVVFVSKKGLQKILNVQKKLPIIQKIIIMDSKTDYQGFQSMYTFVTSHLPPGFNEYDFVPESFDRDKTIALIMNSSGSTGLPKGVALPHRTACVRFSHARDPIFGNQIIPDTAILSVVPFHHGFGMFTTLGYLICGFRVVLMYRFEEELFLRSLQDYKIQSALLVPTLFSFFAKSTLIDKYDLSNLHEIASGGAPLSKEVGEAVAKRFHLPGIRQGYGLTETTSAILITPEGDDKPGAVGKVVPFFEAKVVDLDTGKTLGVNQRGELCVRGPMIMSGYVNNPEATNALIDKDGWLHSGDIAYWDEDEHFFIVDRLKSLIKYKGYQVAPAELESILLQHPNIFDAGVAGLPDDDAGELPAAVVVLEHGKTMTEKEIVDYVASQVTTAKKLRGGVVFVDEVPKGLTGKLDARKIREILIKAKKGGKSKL
Test: Biochemical firefly luciferase enzyme assay for NPC (AID 624030);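 note: purified P. pyralis luciferase at 10 nM with luciferin and ATP substrate; 0% = DMSO and -100% = full luciferase inhibition by PTC124 control; nearly all actives have a fitted effect of over 70% in size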
Conditions: purified P. pyralis luciferase, luminescence, 5 min; series mostly up to 58.6 µM
Summary of the method: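 Purified P. pyralis luciferase at 10 nM in 50 mM Tris Acetate (final), luminescence read within 5 minutes of enzyme addition to compounds. Activity normalised to PTC124 versus DMSO; concentration-response curves classed by r2, magnitude and activity.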

Row | Structure (SMILES) | Potency
29 | C[N+]1([O-])[C@@H]2CC(OC(=O)[C@@H](CO)c3ccccc3)C[C@@H]1[C@H]1O[C@H]12 (some centres undefined) | inactive
30 | C[C@]12CC[C@H](O)CC1=CCC1C2CC[C@]2(C)C(=O)CC[C@@H]12 (some centres undefined) | inactive
31 | ClC1=C(Cl)C2(Cl)C3C4CC(C5OC45)C3C1(Cl)C2(Cl)Cl (centres undefined) | inactive
32 | CCNC[C@H](O)c1cccc(O)c1 | inactive

System: not listed separately
Test: S16 Schwann cell viability assay (CellTiter-Glo assay) (AID 624031);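 note: native untransfected S16 rat Schwann cells; cellular ATP luminescence as a viability measure; plate controls were DMSO-treated cells for no effect and cell-free wells for full effect; nearly all actives have a fitted effect of over 70% in size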
Conditions: S16 rat Schwann cells viability, 24 h; series mostly up to 57.5 µM
Summary of the method: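 Parental S16 cells, 24 h compound, 37 °C. ATP-luminescence viability; DMSO = 0% activity, empty wells as reference; curves classified by fit quality and efficacy.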

Row | Structure (SMILES) | Potency
33 | C[N+]1([O-])[C@@H]2CC(OC(=O)[C@@H](CO)c3ccccc3)C[C@@H]1[C@H]1O[C@H]12 (some centres undefined) | inactive
34 | C[C@]12CC[C@H](O)CC1=CCC1C2CC[C@]2(C)C(=O)CC[C@@H]12 (some centres undefined) | inactive
35 | ClC1=C(Cl)C2(Cl)C3C4CC(C5OC45)C3C1(Cl)C2(Cl)Cl (centres undefined) | inactive
36 | CCNC[C@H](O)c1cccc(O)c1 | inactive

System: not listed separately
Test: S16 Schwann cell PMP22 intronic element firefly luciferase assay (AID 624032); note: nearly all actives have a fitted effect of over 30% in size; note: potency is the fitted concentration of half-maximal effect
Conditions: S16 rat Schwann cells, PMP22 element FLuc, 24 h; series mostly up to 57.5 µM
Summary of the method: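 Rat S16 Schwann cells stably carrying firefly luciferase driven by a PMP22 intronic element, in 10% FBS, treated 24 h at 37 C. ONE-Glo luminescence normalized to PTC124 control and DMSO (0%); curves classed by r2, magnitude and activity.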

Row | Structure (SMILES) | Potency
37 | C[N+]1([O-])[C@@H]2CC(OC(=O)[C@@H](CO)c3ccccc3)C[C@@H]1[C@H]1O[C@H]12 (some centres undefined) | inactive
38 | ClC1=C(Cl)C2(Cl)C3C4CC(C5OC45)C3C1(Cl)C2(Cl)Cl (centres undefined) | inactive
39 | CCNC[C@H](O)c1cccc(O)c1 | inactive
40 | CC(C)C[C@H]1C(=O)N2CCCC2[C@]2(O)O[C@](NC(=O)[C@@H]3C=C4c5cccc6[nH]c(Br)c(c56)C[C@H]4N(C)C3)(C(C)C)C(=O)N12 (some centres undefined) | 8.09 µM (active)

System: not listed separately
Test: S16 Schwann cell PMP22 intronic element beta-lactamase assay (AID 624044; calls by dose curve;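 note: 0% = DMSO and -100% = potassium clavulanate positive control; nearly all actives have a fitted effect of over 15% in size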)
Conditions: S16 rat Schwann cells, PMP22 element beta-lactamase FRET, 24 h; ratio activity, negative = inhibition: at 38.3 µM (top of the series) unless noted
Summary of the method: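 Rat S16 Schwann cells with beta-Lac driven by a PMP22 intronic element, compound-treated 24 h at 37 °C. LiveBLAzer FRET B/G read: 460 nm normalized to potassium clavulanate vs DMSO; 535 nm FRET as viability; concentration-effect curves classified.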

Row | Structure (SMILES) | Potency
41 | C[N+]1([O-])[C@@H]2CC(OC(=O)[C@@H](CO)c3ccccc3)C[C@@H]1[C@H]1O[C@H]12 (some centres undefined) | inactive
42 | ClC1=C(Cl)C2(Cl)C3C4CC(C5OC45)C3C1(Cl)C2(Cl)Cl (centres undefined) | inactive
43 | CCNC[C@H](O)c1cccc(O)c1 | inactive

System: not listed separately
Test: qHTS assay for small molecule agonists of the antioxidant response element (ARE) signaling pathway (AID 651741; active = well fitted activation curve with a large enough effect in the signal ratio; the % refers to the signal ratio; note: potency is the fitted concentration of half-maximal effect; for activation: % of control where 0% means no effect)
Conditions: HepG2 ARE-bla reporter, beta-lactamase FRET ratio, 16 h; series mostly up to 96 µM
Summary of the method: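 HepG2 ARE-bla cells plated at 2,000 cells/well and incubated 5 h at 37 C/5% CO2 received 23 nL compound in DMSO. After 16 h at 37 C, LiveBLAzer B/G FRET substrate was applied for 2 h at room temperature and fluorescence read.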

Row | Structure (SMILES) | Potency
44 | O=C(O)COc1ccc(Cl)cc1Cl | 48.6 µM (active)
45 | ClC1=C(Cl)C2(Cl)C3C4C=CC(C4)C3C1(Cl)C2(Cl)Cl (centres undefined) | 66.8 µM (active)
46 | O=S1OCC2C(CO1)C1(Cl)C(Cl)=C(Cl)C2(Cl)C1(Cl)Cl (centres undefined) | 66.8 µM (active)
47 | CCOCN(C(=O)CCl)c1c(C)cccc1CC | 7.5 µM (active) and 7.7 µM (active)
48 | CNC(=O)O/N=C/C(C)(C)SC | 27.3 µM (active)
49 | CCNc1nc(Cl)nc(NC(C)C)n1 | inactive
50 | C=CCc1ccc(OC)cc1 | inactive
51 | ClC1=C(Cl)C2(Cl)C3C4CC(C5OC45)C3C1(Cl)C2(Cl)Cl (centres undefined) | 42.2 µM (active)
52 | ClC(Cl)=C(c1ccc(Cl)cc1)c1ccc(Cl)cc1 | 66.8 µM (active)
53 | CCc1cccc(CC)c1N(COC)C(=O)CCl | 13.3 µM (active) and 24.3 µM (active)
54 | COP(=S)(OC)Oc1ccc([N+](=O)[O-])cc1 | inactive

Source: PubChem BioAssay (NCATS)
